± gives the standard deviation of the averaged measurements.
tested on: (4S)-cis-verbenol A-neuron OSN class; assay: net action potential response of A-neuron (blank-subtracted) (spikes/s (Hz)); higher = stronger excitation; conditions: 10 µg on filter paper; neuron: A neuron (large spike amplitude)
Description: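 Single sensillum recordings from antennal olfactory sensilla of live adult Ips typographus. Each compound was 10 µg in paraffin oil on filter paper, delivered as a 0.5 s puff. Net response = spikes in the first 0.5 s of response minus the 0.5 s pre-stimulus count, doubled to give Hz, with blank response subtracted. Values are for the large-spike A-neuron class of each of seven sensillum types that co-house the lanierone B-neuron; N = 1-4 sensilla, averaged.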

SMILES	net action potential response
C=CCc1ccc(OC)c(OC)c1 [Eugenol methyl ether]	-0.667 ± 8.1
C=C(C)[C@@H]1CC=C(C)CC1 [(-)-Limonene]	0.667 ± 8.1
CC(=O)OCCc1ccccc1 [2-Phenethyl acetate]	-2 ± 4
c1ccc2c(c1)CCO2 [2,3-Dihydrobenzofuran]	0 ± 2
C=CC(=C)CC(O)C=C(C)C (racemic) [(±)-Ipsdienol]	-2.67 ± 2.3
CCC1CCC2(CCCO2)O1 (racemic) [(±)-Chalcogran]	1.33 ± 5
CC1=C[C@@H](O)[C@H]2C[C@@H]1C2(C)C [(-)-trans-Verbenol]	52.7 ± 13
C=C1CCC2(C(C)C)CC12 (racemic) [(±)-Sabinene]	-4 ± 7.2
CC[C@H]1O[C@]2(C)CCC[C@H]1O2 (racemic) [(±)-exo-Brevicomin]	-3.33 ± 4.2
C=Cc1ccc(OC)cc1 [4-Vinyl anisole]	0.667 ± 5
CCC/C=C/CO	2 ± 4
CC1(C)C2CC=C(CO)C1C2 (racemic) [(±)-Myrtenol]	4.67 ± 1.1
CC1=CCC(=C(C)C)CC1 [Terpinolene]	0 ± 3.5
CCCCCCO [1-Hexanol]	-1.33 ± 4.6
Cc1ccc(C(C)C)cc1 [p-Cymene]	-2 ± 4
COc1ccccc1 [Anisole]	1.33 ± 7.6
CC(=O)OC/C=C(\C)CCC=C(C)C [Geranyl acetate]	-2.67 ± 4.2
CC(=O)OCc1ccccc1 [Benzyl acetate]	1.33 ± 8.1
C[C@@H]1C(=O)C[C@H]2C[C@@H]1C2(C)C [(+)-Isopinocamphone]	-0.667 ± 4.6
C=C(C)C1CC=C(C)C(=O)C1 (racemic) [(±)-Carvone]	2 ± 4

SMILES	net action potential response
C=CC(C)(C)O [2-Methyl-3-buten-2-ol]	-4 ± 4
CC(C)CCO [3-Methyl-1-butanol]	6 ± 7.2
CC12CCC(CC1)C(C)(C)O2 [1,8-Cineole]	1.33 ± 4.2
C=C1CCC2CC1C2(C)C (stereo not drawn) [(-)-β-Pinene]	-3 ± 4.2
CCc1ccc(O)c(OC)c1 [4-Ethylguaiacol]	2 ± 6
CCCCCC(O)CC (racemic) [(±)-3-Octanol]	-6.67 ± 1.1
CC(=O)CC/C=C(\C)CCC=C(C)C [Geranylacetone]	3.33 ± 6.1
CC1=CCC2CC1C2(C)C (stereo not drawn) [(-)-α-Pinene]	-2.67 ± 3.1
CC/C=C\CCO	-0.667 ± 3.1
C[C@H]1C(=O)C[C@H]2C[C@@H]1C2(C)C [(-)-Pinocamphone]	2.67 ± 6.4
C=CC(=C)CCC=C(C)C [Myrcene]	2 ± 4
CC1=CC(=O)[C@@H]2C[C@H]1C2(C)C [(-)-Verbenone]	24.7 ± 25
CCC/C=C/C=O [(E)-hex-2-enal]	4 ± 10
CC12CCC(CC1=O)C2(C)C (racemic) [(±)-Camphor]	-2.67 ± 8.1
CC1=CCC2C(C1)C2(C)C (single isomer, unassigned; (+)) [(+)-3-Carene]	3.33 ± 7
CC(C)[C@@]12CC[C@@](C)(O)[C@@H]1C2 [(+)-trans-4-Thujanol]	-0.667 ± 3.1
C=CC(O)CCCCC (racemic) [(±)-1-Octen-3-ol]	2.67 ± 3.1
C=Cc1ccccc1 [Styrene]	1.33 ± 9
CCCCCC=O [Hexanal]	0.667 ± 5
C=CC(=C)C[C@@H](O)CC(C)C (racemic) [(±)-Ipsenol]	1.33 ± 4.2

From the supplement of paper PMC11577813, “Eurasian spruce bark beetle detects lanierone using a highly expressed specialist odorant receptor, present in several functional sensillum types” (BMC Biology, 2024)
